The text below walks through data of PubChem BioAssay (NCI).

Among the test systems are HCT-15 colon; HT29 colon; SNB-75 CNS; SNB-19 CNS; U251 CNS; PC-3 prostate; SK-MEL-5 melanoma; UACC-62 melanoma; LOX IMVI melanoma; SK-MEL-28 melanoma.
What all share (assay): NCI-60 one-dose screen, 48 h (100 = growth as untreated, 0 = no growth, -100 = all killed)
What all share (details): 10 µM unless noted

The panel holds about 83,000 compounds, 20% with a hit somewhere; the sample as a whole holds those more often.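 Results are percent growth after 48 hours of single-concentration exposure. 100 means growth as in untreated cells, lower positive values show inhibition; negative values down to -100 show cell death.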 Unmarked numbers belong to inactive results. Active and inactive are the calls of the source. The calls were made as follows: active = growth percent below 10; inactive = the rest.

On to `N=C(N)c1ccc(NCCNc2ccc(C(=N)N)cc2)cc1`, for which the growth is 90.6% with HCT-15 colon; 103% with HT29 colon; 101% with SNB-75 CNS; 116% with SNB-19 CNS; 89.8% in the assay on U251 CNS; 123% with PC-3 prostate. In addition, the growth was 82% in the assay on SK-MEL-5 melanoma, 81.8% in the assay on UACC-62 melanoma, 86.8% with LOX IMVI melanoma and 114% in the assay on SK-MEL-28 melanoma.

With `CC[C@]1(O)C[C@H]2CN(CCc3c([nH]c4ccccc34)C(C(=O)OC)(c3cc4c(cc3OC)N(C)[C@H]3[C@@](O)(C(=O)OC)[C@H](OC(C)=O)[C@]5(CC)[C@@H]6C[C@@H]6CN6CC[C@]43[C@@H]65)C2)C1` (stereo not given in full), the growth in the assay on HCT-15 colon was 19.5%; with HT29 colon, 7.29% (active); in the assay with SNB-75 CNS, -14.6% (active); with SNB-19 CNS, 24%; with U251 CNS, 13.7%; with PC-3 prostate, 18.9%. In addition, the growth in the assay with SK-MEL-5 melanoma is -80.1% (active); with UACC-62 melanoma it was 14.5%; with LOX IMVI melanoma, 5.88% (active); with SK-MEL-28 melanoma it was 53.7%.

As to `O=C(CSc1nnc(Cc2ccccc2Nc2c(Cl)cccc2Cl)n1-c1ccccc1)N1N=C(c2ccc3ccccc3c2)CC1c1ccc(Cl)cc1` (stereo not given), the growth in the assay on HCT-15 colon is 98.9%; with HT29 colon, 86.2%; in the assay with SNB-75 CNS it was 81%; in the assay with SNB-19 CNS it was 95.1%; with U251 CNS it was 98.3%; in the assay with PC-3 prostate, 87.1%. For the same compound, the growth with SK-MEL-5 melanoma is 104%; in the assay with UACC-62 melanoma, 87.6%; in the assay with LOX IMVI melanoma, 94%; in the assay with SK-MEL-28 melanoma, 112%.

Turning to `NS(=O)(=O)c1ccc(CCn2c(SCC(=O)N/N=C/c3cc4ccccc4[nH]3)nc3ccccc3c2=O)cc1`, the growth in the assay with HCT-15 colon was 91.4%; in the assay with HT29 colon it was 39.2%; in the assay with SNB-75 CNS it was 80%; in the assay with SNB-19 CNS, 58.6%; in the assay on U251 CNS it was 30.6%; with PC-3 prostate it was 40.2%. The growth is 31.9% with SK-MEL-5 melanoma, 53.3% in the assay with UACC-62 melanoma, 49.1% in the assay with LOX IMVI melanoma and 88.3% in the assay on SK-MEL-28 melanoma.

Turning to `COc1cnc2c(c1)C(=O)c1c-2n(CCCNC(C)C)c(=O)c2cc(Cl)ccc12`, the growth in the assay on HCT-15 colon was -47.2% (active); in the assay with HT29 colon it was -90.6% (active); in the assay with SNB-75 CNS it was 10.4%; in the assay on SNB-19 CNS it was -23.2% (active); in the assay on U251 CNS it was -86.6% (active); in the assay on PC-3 prostate, -51.7% (active). Further, the growth in the assay with SK-MEL-5 melanoma is -81.3% (active); with UACC-62 melanoma it was -62.8% (active); in the assay with LOX IMVI melanoma it was -88.1% (active); in the assay with SK-MEL-28 melanoma, -89.7% (active).

Take `CC(C)(C)[Si](C)(C)OC1[C@@H](O[Si](C)(C)C(C)(C)C)[C@@H](CNC(=O)NC(=O)NC(=O)CI)O[C@H]1n1cnc2c(NC(=O)Nc3ccccc3)ncnc21` (stereo not given in full): the growth was 83.1% in the assay on HCT-15 colon; -39.8% (active) in the assay with HT29 colon; 68.1% in the assay with SNB-75 CNS; 103% with SNB-19 CNS; 32.5% with U251 CNS; 14.7% in the assay on PC-3 prostate. Besides, the growth in the assay on SK-MEL-5 melanoma was 102%; with UACC-62 melanoma it was 75.4%; in the assay on LOX IMVI melanoma, -80.7% (active); in the assay with SK-MEL-28 melanoma it was 125%.

In the case of `COc1ccc(C2c3cccn3-c3ccccc3N2C(C)=O)cc1` (stereo not given), the growth with HCT-15 colon was 87.7%; with HT29 colon, 115%; in the assay on SNB-75 CNS, 77.4%; in the assay with SNB-19 CNS, 100%; in the assay on U251 CNS, 106%; in the assay on PC-3 prostate, 78.4%. The growth in the assay with SK-MEL-5 melanoma was 96.1%; in the assay on UACC-62 melanoma it was 86.3%; in the assay on LOX IMVI melanoma it was 96.1%; in the assay with SK-MEL-28 melanoma it was 108%.

`COc1ccc(-c2conc2-n2nc(-c3ccccc3)nc2-c2ccccc2)cc1`: the growth in the assay with HCT-15 colon was 107%; in the assay with HT29 colon, 102%; with SNB-75 CNS it was 98.3%; in the assay on SNB-19 CNS, 104%; with U251 CNS, 106%; with PC-3 prostate, 95.6%. The growth was 101% with SK-MEL-5 melanoma, 103% with UACC-62 melanoma, 92.6% with LOX IMVI melanoma and 108% in the assay with SK-MEL-28 melanoma.

As for `c1ccc(CCn2cccc2)nc1`, the growth with HCT-15 colon is 119%; in the assay on HT29 colon, 114%; in the assay with SNB-75 CNS, 95.1%; with SNB-19 CNS it was 105%; in the assay on U251 CNS, 103%; in the assay with PC-3 prostate, 98.9%. Besides, the growth in the assay on SK-MEL-5 melanoma is 109%; with UACC-62 melanoma, 97.9%; with LOX IMVI melanoma, 98.6%; with SK-MEL-28 melanoma, 118%.

In the case of `CC(C)(C)[Si](C)(C)OC1[C@@H](O[Si](C)(C)C(C)(C)C)[C@@H](CNC(=O)NC(=O)NC(=O)CCl)O[C@H]1n1cnc2c(NC(=O)Nc3ccccc3)ncnc21` (stereo not given in full), the growth is 79% in the assay on HCT-15 colon; -11.4% (active) in the assay with HT29 colon; 80.2% in the assay with SNB-75 CNS; 99.5% in the assay with SNB-19 CNS; 29.7% in the assay on U251 CNS; 11.3% in the assay with PC-3 prostate. Besides, the growth with SK-MEL-5 melanoma is 86.6%; in the assay with UACC-62 melanoma it was 87.7%; with LOX IMVI melanoma it was -74.5% (active); in the assay with SK-MEL-28 melanoma, 105%.

With `CC(C)=CC[C@@H]1CC2(CC=C(C)C)C(=O)C(OC3(C(=O)c4ccccc4)C(=O)C4(CC=C(C)C)C[C@@H](CC=C(C)C)C(C)(C)C(CC=C(C)C)(C4=O)C3=O)(C(=O)c3ccccc3)C(=O)C(CC=C(C)C)(C2=O)C1(C)C` (stereo not given in full), the growth with HCT-15 colon is 5.15% (active); in the assay with HT29 colon it was -16.1% (active); with SNB-75 CNS, 37.6%; in the assay with SNB-19 CNS, 11.6%; with U251 CNS, 5.76% (active); in the assay with PC-3 prostate it was -17.3% (active). In addition, the growth was -77.5% (active) with SK-MEL-5 melanoma, -71.3% (active) with UACC-62 melanoma, 1.63% (active) with LOX IMVI melanoma and 14.9% in the assay with SK-MEL-28 melanoma.

Regarding `COCc1nc(NS(=O)(=O)c2ccc(N)cc2)nc(C)c1Br`, the growth is 97.7% in the assay on HCT-15 colon; 88.6% in the assay with HT29 colon; 89.4% in the assay with SNB-75 CNS; 108% with SNB-19 CNS; 103% in the assay on U251 CNS; 101% in the assay with PC-3 prostate. The growth in the assay on SK-MEL-5 melanoma is 102%; with UACC-62 melanoma, 101%; in the assay with LOX IMVI melanoma it was 94.1%; in the assay with SK-MEL-28 melanoma, 105%.

For the compound `Nc1c(C(=O)Nc2cccc(Cl)c2)sc2nc3c(cc12)C(=O)CCC3`, the growth with HCT-15 colon was 32.4%; in the assay with HT29 colon, 23.9%; with SNB-75 CNS it was 25.9%; in the assay on SNB-19 CNS it was 38.2%; in the assay on U251 CNS, 46.4%; in the assay with PC-3 prostate it was 29.1%. Moreover, the growth was 27.2% with SK-MEL-5 melanoma, 43.7% in the assay on UACC-62 melanoma, 46.1% in the assay on LOX IMVI melanoma and 51.4% in the assay with SK-MEL-28 melanoma.

For the compound `CSC1=N/C(=C\c2cccc(OCc3ccc(Cl)cc3)c2)C(=O)N1`, the growth is 81.4% in the assay on HCT-15 colon; 76.7% with HT29 colon; 82.5% in the assay on SNB-75 CNS; 90.4% in the assay with SNB-19 CNS; 84.5% with U251 CNS; 76% in the assay on PC-3 prostate. Further, the growth is 77.7% with SK-MEL-5 melanoma, 70.4% in the assay with UACC-62 melanoma, 84.2% in the assay on LOX IMVI melanoma and 100% in the assay on SK-MEL-28 melanoma.

For the compound `CCn1c(Cc2ccccc2Nc2c(Cl)cccc2Cl)nnc1SCC(=O)Nc1ccccc1C(F)(F)F`, the growth is 84.6% in the assay with HCT-15 colon; 81.8% in the assay with HT29 colon; 92.9% in the assay with SNB-75 CNS; 86.5% with SNB-19 CNS; 93.3% in the assay on U251 CNS; 67.4% with PC-3 prostate. Besides, the growth was 92% with SK-MEL-5 melanoma, 63.1% with UACC-62 melanoma, 93.9% with LOX IMVI melanoma and 107% with SK-MEL-28 melanoma.

With `Clc1cccc(CNc2c3ccccc3nc3ccccc23)c1`, the growth in the assay on HCT-15 colon is 14%; in the assay with HT29 colon, 8.62% (active); in the assay with SNB-75 CNS, 68.7%; in the assay with SNB-19 CNS, 26.4%; in the assay on U251 CNS, 22.7%; with PC-3 prostate, 23.5%. Besides, the growth is 66.2% in the assay on SK-MEL-5 melanoma, 52.6% with UACC-62 melanoma, 1.75% (active) with LOX IMVI melanoma and 66.2% with SK-MEL-28 melanoma.

On to `COc1ccc(-c2cc(-c3ccc(OC)cc3)c3sc(=O)[nH]c3n2)cc1`, for which the growth is 90.2% with HCT-15 colon; 102% with HT29 colon; 88.6% in the assay on SNB-75 CNS; 73.8% in the assay with SNB-19 CNS; 72.6% with U251 CNS; 86.1% in the assay on PC-3 prostate. The growth in the assay with SK-MEL-5 melanoma was 96.4%; with UACC-62 melanoma it was 90.1%; in the assay on LOX IMVI melanoma, 92.3%; in the assay with SK-MEL-28 melanoma, 115%.

Consider `CCN1C(=O)N(CC)C2C1NN=c1s/c(=C\c3ccco3)c(=O)n12` (stereo not given), for which the growth in the assay with HCT-15 colon is 19.9%; with HT29 colon, 8.57% (active); in the assay on SNB-75 CNS, -1.06% (active); with SNB-19 CNS, 22.7%; in the assay on U251 CNS it was 22.7%; with PC-3 prostate, 17.7%. Further, the growth in the assay with SK-MEL-5 melanoma is 12.8%; in the assay on UACC-62 melanoma it was 29.2%; in the assay on LOX IMVI melanoma, 40.4%; with SK-MEL-28 melanoma, 58.9%.

On to `C#CCO[C@H]1CC[C@H](OCC#C)[C@@H]2[C@H]1[C@H]1C[C@@H]3[C@@]4(C)CCC[C@@](C)(C(=O)OC)[C@@H]4CC[C@@]23C=C1C(C)C`, for which the growth with HCT-15 colon was 91.8%; with HT29 colon, 53.6%; in the assay on SNB-75 CNS it was 94.7%; with SNB-19 CNS it was 96.1%; in the assay on U251 CNS, 46.8%; in the assay with PC-3 prostate it was 44.8%. Further, the growth was 87.6% in the assay with SK-MEL-5 melanoma, 74.6% in the assay with UACC-62 melanoma, -64.5% (active) in the assay with LOX IMVI melanoma and 102% with SK-MEL-28 melanoma.

For `CCCCCCCCCCCCCCCC1=NCCN1`, the growth was 0.909% (active) in the assay with HCT-15 colon; 4.17% (active) with HT29 colon; 82.7% with SNB-75 CNS; 24.8% in the assay on SNB-19 CNS; 16.1% in the assay with U251 CNS; 47.6% in the assay on PC-3 prostate. Moreover, the growth in the assay on SK-MEL-5 melanoma is 80.6%; in the assay on UACC-62 melanoma it was 76.1%; in the assay with LOX IMVI melanoma, 1.64% (active); in the assay with SK-MEL-28 melanoma it was 80.7%.
